Results taken from PubChem BioAssay (EPA / NIEHS).
More than one record can exist for a structure, and the calls need not agree. The source made the active and inactive calls. How the source made its calls: active means hit-call score of the fitted dose curve at least 0.9, where 1 is the maximum; inactive means score below 0.9.

Assays:
[1] = read-out: Vascular endothelial growth factor receptor 2 (Homo sapiens) (UniProt P35968); assay: BSK_4H_VEGFRII: BioMAP Diversity Plus: 4H Assay for Vascular endothelial growth factor receptor 2 (VEGFR2) Biomarker Activity (AID 2283031); conditions: primary human endothelial cells (HUVEC); actives raise or lower the signal
Procedure, shortened: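 ELISA read-out of VEGFRII in primary human umbilical vein endothelium, taken 24 h after chemical treatment. Responses are expressed relative to DMSO, with bidirectional fitting.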

[2] = read-out: Human Leukocyte Antigen - DR isotype (HLADR), HLA-DRA (gene 3122); assay: BSK_BE3C_HLADR: BioMAP Diversity Plus: BE3C Assay for Human Leukocyte Antigen - DR isotype (HLADR) Biomarker Activity (AID 2283032); conditions: primary human bronchial epithelial cells; actives raise or lower the signal
Procedure, shortened: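 Human primary bronchial epithelial cells in the BE3C system were exposed to chemicals for 24 h, after which HLA-DR levels were quantified by ELISA. Activity was fitted bidirectionally, gain or loss of signal, against DMSO as negative control and baseline.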

[3] = read-out: Vascular cell adhesion molecule 1 (VCAM1), VCAM1 (gene 7412); assay: BSK_4H_VCAM1: BioMAP Diversity Plus: 4H Assay for Vascular cell adhesion molecule 1 (VCAM1) Biomarker Activity (AID 2283033); conditions: primary human endothelial cells (HUVEC); actives raise or lower the signal;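 further: cell-surface VCAM-1 protein measured by ELISA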
Procedure, shortened: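 Primary human umbilical vein endothelial cells were exposed to chemicals for 24 h, after which VCAM-1 was quantified by ELISA. Responses were fitted bidirectionally against DMSO as negative control and activity baseline.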

[4] = read-out: Interferon-gamma inducible Protein 10 (IP10), CXCL10 (gene 3627); assay: BSK_BE3C_IP10: BioMAP Diversity Plus: BE3C Assay for Interferon-gamma inducible Protein 10 (IP10) Biomarker Activity (AID 2283034); conditions: primary human bronchial epithelial cells; actives raise or lower the signal
Procedure, shortened: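 Human primary bronchial epithelial cells were exposed to chemicals for 24 hours, after which IP-10 levels were measured by ELISA. Data were fitted bidirectionally against DMSO, which served as the negative control and activity baseline.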

[5] = read-out: Monokine induced gamma interferon (MIG), CXCL9 (gene 4283); assay: BSK_BE3C_MIG: BioMAP Diversity Plus: BE3C Assay for Monokine induced gamma interferon (MIG) Biomarker Activity (AID 2283035); conditions: primary human bronchial epithelial cells; actives raise or lower the signal;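 further: MIG protein measured by ELISA in BE3C cultures after 24 h of dosing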
Procedure, shortened: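 MIG level was determined by ELISA after 24 h chemical treatment of primary human bronchial epithelial cells. Values were fitted bidirectionally with DMSO as the negative control and activity baseline.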

[6] = read-out: Plasminogen activator inhibitor-1 (PAI1), SERPINE1 (gene 5054); assay: BSK_BE3C_PAI1: BioMAP Diversity Plus: BE3C Assay for Plasminogen activator inhibitor-1 (PAI1) Biomarker Activity (AID 2283037); conditions: primary human bronchial epithelial cells; actives raise or lower the signal
Procedure, shortened: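 Human primary bronchial epithelial cells were exposed to chemical for 24 h, then PAI-1 was quantified by ELISA. Activity was fitted bidirectionally relative to the DMSO negative control baseline.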

[7] = read-out: urokinase plasminogen activator (uPA), PLAU (gene 5328); assay: BSK_BE3C_uPA: BioMAP Diversity Plus: BE3C Assay for urokinase plasminogen activator (uPA) Biomarker Activity (AID 2283038); conditions: primary human bronchial epithelial cells; actives raise or lower the signal;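 further: uPA protein level quantified by ELISA in cell cultures; uPA read one day after compound addition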
Procedure, shortened: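 Bronchial epithelial cells (human, primary); chemical 24 h; uPA by ELISA; bidirectional fit vs DMSO. SRB (0.1%, after 10% TCA fixation, 560 nm) in parallel cultures for cytotoxicity.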

[8] = read-out: Interleukin-6 (IL6), IL6 (gene 3569); assay: BSK_CASM3C_IL6: BioMAP Diversity Plus: CASM3C Assay for Interleukin-6 (IL6) Biomarker Activity for (AID 2283040); conditions: primary human coronary artery smooth muscle cells; actives raise or lower the signal
[9] = read-out: Interleukin-8 (IL8), CXCL8 (gene 3576); assay: BSK_CASM3C_IL8: BioMAP Diversity Plus: CASM3C Assay for Interleukin-8 (IL8) Biomarker Activity (AID 2283042); conditions: primary human coronary artery smooth muscle cells; actives raise or lower the signal;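 further: IL-8 protein level quantified by ELISA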
[10] = read-out: Human Leukocyte Antigen - DR isotype (HLADR), HLA-DRA (gene 3122); assay: BSK_CASM3C_HLADR: BioMAP Diversity Plus: CASM3C Assay for Human Leukocyte Antigen - DR isotype (HLADR) Biomarker Activity (AID 2283043); conditions: primary human coronary artery smooth muscle cells; actives raise or lower the signal;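 further: cell-surface HLA-DR protein level quantified by ELISA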
[11] = read-out: Macrophage colony-stimulating factor (MCSF), CSF1 (gene 1435); assay: BSK_CASM3C_MCSF: BioMAP Diversity Plus: CASM3C Assay for Macrophage colony-stimulating factor (MCSF) Biomarker Activity (AID 2283044); conditions: primary human coronary artery smooth muscle cells; actives raise or lower the signal;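 further: M-CSF protein amount quantified by ELISA after 24 h exposure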
[12] = read-out: Low-density lipoprotein receptor (LDLR), LDLR (gene 3949); assay: BSK_CASM3C_LDLR: BioMAP Diversity Plus: CASM3C Assay for Low-density lipoprotein receptor (LDLR) Biomarker Activity (AID 2283045); conditions: primary human coronary artery smooth muscle cells; actives raise or lower the signal;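 further: LDLR protein level on the cell surface quantified by ELISA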
[13] = read-out: Monocyte Chemoattractant Protein-1 (MCP1), CCL2 (gene 6347); assay: BSK_CASM3C_MCP1: BioMAP Diversity Plus: CASM3C Assay for Monocyte Chemoattractant Protein-1 (MCP1) Biomarker Activity (AID 2283046); conditions: primary human coronary artery smooth muscle cells; actives raise or lower the signal;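 further: MCP-1 level quantified by ELISA 24 h after dosing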
[14] = BSK_CASM3C_Proliferation: Cell Proliferation Assessment in the BioMAP Diversity Plus: CASM3C Assay (AID 2283047); conditions: primary human coronary artery smooth muscle cells;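 further: sulforhodamine B total protein stain as relative cell number at 560 nm; sub-confluent cells exposed 48 h before staining; fitted both ways against DMSO so gain or loss of cell number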
[15] = read-out: Monokine induced gamma interferon (MIG), CXCL9 (gene 4283); assay: BSK_CASM3C_MIG: BioMAP Diversity Plus: CASM3C Assay for Monokine induced gamma interferon (MIG) Biomarker Activity (AID 2283048); conditions: primary human coronary artery smooth muscle cells; actives raise or lower the signal;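 further: MIG protein level measured by ELISA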
[16] = read-out: serum amyloid A (SAA), SAA1 (gene 6288); assay: BSK_CASM3C_SAA: BioMAP Diversity Plus: CASM3C Assay for serum amyloid A (SAA) Biomarker Activity (AID 2283049); conditions: primary human coronary artery smooth muscle cells; actives raise or lower the signal;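 further: SAA protein level quantified by ELISA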
[17] = BSK_CASM3C_SRB: Viability Assessment in the BioMAP Diversity Plus: CASM3C Assay (AID 2283050); conditions: primary human coronary artery smooth muscle cells;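 further: total protein by SRB staining as cytotoxicity measure in parallel cultures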
[18] = read-out: Transforming growth factor beta 1 (TGFb1), TGFB1 (gene 7040); assay: BSK_BE3C_TGFb1: BioMAP Diversity Plus: BE3C Assay for Transforming growth factor beta 1 (TGFb1) Biomarker Activity (AID 2283036); conditions: primary human bronchial epithelial cells; actives raise or lower the signal
Procedure, shortened: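 Human primary bronchial epithelial cells (BE3C system) were dosed with chemical and TGF-b1 levels measured by ELISA at 24 h. Activity was fitted bidirectionally relative to DMSO negative control as baseline.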

[19] = read-out: Urokinase-type plasminogen activator receptor (uPAR), PLAUR (gene 5329); assay: BSK_BE3C_uPAR: BioMAP Diversity Plus: BE3C Assay for Urokinase-type plasminogen activator receptor (uPAR) Biomarker Activity (AID 2283039); conditions: primary human bronchial epithelial cells; actives raise or lower the signal;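 further: uPAR protein level measured by ELISA on the cells; cells exposed to compound for one day before measurement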
Procedure, shortened: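 Primary human bronchial epithelial cells were dosed with chemical and harvested 24 h later; uPAR was quantified by ELISA. Activity was fitted bidirectionally against DMSO as negative control and baseline.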

OC[C@H]1O[C@H](O[C@]2(CCl)O[C@H](CCl)[C@@H](O)[C@@H]2O)[C@H](O)[C@@H](O)[C@H]1Cl
outcome [1]: inactive
outcome [2]: inactive
outcome [3]: inactive
outcome [4]: inactive
outcome [5]: inactive
outcome [6]: inactive
outcome [7]: inactive
outcome [8]: inactive
outcome [9]: inactive
outcome [10]: inactive
outcome [11]: inactive
outcome [12]: inactive
outcome [13]: inactive
outcome [14]: inactive
outcome [15]: inactive
outcome [16]: inactive
outcome [17]: inactive

CCc1c(C)cc(N)c(CC)c1N
outcome [1]: inactive
outcome [2]: inactive
outcome [3]: inactive
outcome [4]: inactive
outcome [5]: inactive
outcome [18]: inactive
outcome [6]: inactive
outcome [7]: inactive
outcome [8]: inactive
outcome [9]: inactive
outcome [10]: inactive
outcome [11]: inactive
outcome [12]: inactive
outcome [13]: inactive
outcome [14]: inactive
outcome [15]: inactive
outcome [16]: inactive
outcome [17]: inactive

CC(=O)OCCC(C)CC(C)(C)C (stereo not given)
outcome [1]: inactive
outcome [2]: inactive
outcome [3]: inactive
outcome [4]: inactive
outcome [5]: inactive
outcome [6]: inactive
outcome [7]: inactive
outcome [19]: inactive
outcome [8]: inactive
outcome [9]: inactive
AC50 [10]: 5 µM (active)
outcome [10]: inactive
outcome [11]: inactive
outcome [12]: inactive
outcome [13]: inactive
outcome [14]: inactive
outcome [15]: inactive
outcome [16]: inactive
outcome [17]: inactive

COc1cc(C=O)ccc1OC(=O)C(C)C
outcome [1]: inactive
outcome [2]: inactive
outcome [3]: inactive
outcome [4]: inactive
outcome [5]: inactive
outcome [6]: inactive
outcome [7]: inactive
outcome [8]: inactive
outcome [9]: inactive
outcome [10]: inactive
AC50 [11]: 2.86 µM (active)
outcome [11]: inactive
AC50 [12]: 0.15 µM (active)
outcome [12]: inactive
outcome [13]: inactive
outcome [14]: inactive
outcome [15]: inactive
outcome [16]: inactive
outcome [17]: inactive

OC1OC[C@@H](O)[C@H](O)[C@H]1O (stereo not given in full)
outcome [1]: inactive
outcome [2]: inactive
outcome [3]: inactive
outcome [4]: inactive
outcome [5]: inactive
outcome [6]: inactive
outcome [7]: inactive
outcome [8]: inactive
outcome [9]: inactive
outcome [10]: inactive
outcome [11]: inactive
outcome [12]: inactive
outcome [13]: inactive
outcome [14]: inactive
outcome [15]: inactive
outcome [16]: inactive
outcome [17]: inactive

CC(=O)[C@H]1CC[C@H]2[C@@H]3CC=C4C[C@@H](O)CC[C@]4(C)[C@H]3CC[C@]12C
outcome [1]: inactive
outcome [2]: inactive
outcome [3]: inactive
outcome [4]: inactive
outcome [5]: inactive
outcome [6]: inactive
outcome [7]: inactive
outcome [8]: inactive
outcome [9]: inactive
outcome [10]: inactive
outcome [11]: inactive
AC50 [12]: 1.86 µM (active)
outcome [12]: inactive
AC50 [13]: 10.9 µM (active)
outcome [13]: inactive
AC50 [14]: 6.96 µM (active)
outcome [14]: inactive
outcome [15]: inactive
outcome [16]: inactive
outcome [17]: inactive
